“And” between values parts separate entries of the source, which are not always exact repeats. Equal entries are not always repeated. Results filed as inconclusive are left out. The source holds several records for some structures; these can differ, active in one and inactive in another. The source made the active and inactive calls. How the source made its calls, unless noted: active means hit-call score of the fitted dose curve at least 0.9, where 1 is the maximum; inconclusive means response in the unintended direction; inactive means score below 0.9.
How the values were obtained:
[1] = system: turtle Estrogen Receptor (ERa), gene 101933533; assay: ATG_trERa_XSP2: Attagene TRANS-FACTORIAL Multi-Species (XSP2) HepG2 Assay for turtle Estrogen Receptor (ERa) (AID 2283812);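 further: actives raise reporter signal above DMSO so AC50 reflects agonist activity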
Summary of the method: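 Readout is reporter mRNA quantified by RT-PCR with capillary electrophoresis after 24 h compound exposure, increase relative to DMSO. Uses transiently transfected human HepG2 liver cells carrying a chimeric turtle ERa-Gal4 receptor driving GAL4-UAS reporters.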

[2] = biological target: Estrogen receptor beta (Homo sapiens) (UniProt Q92731); assay: ATG_hERb_XSP2: Attagene TRANS-FACTORIAL Multi-Species (XSP2) HepG2 Assay for human Estrogen Receptor (ERb) (AID 2283813);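 further: actives raise reporter mRNA above DMSO so AC50 reflects agonist induction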
Chain of Estrogen receptor beta (Homo sapiens) (Q92731 whole entry, looked up, the tested form may be a part): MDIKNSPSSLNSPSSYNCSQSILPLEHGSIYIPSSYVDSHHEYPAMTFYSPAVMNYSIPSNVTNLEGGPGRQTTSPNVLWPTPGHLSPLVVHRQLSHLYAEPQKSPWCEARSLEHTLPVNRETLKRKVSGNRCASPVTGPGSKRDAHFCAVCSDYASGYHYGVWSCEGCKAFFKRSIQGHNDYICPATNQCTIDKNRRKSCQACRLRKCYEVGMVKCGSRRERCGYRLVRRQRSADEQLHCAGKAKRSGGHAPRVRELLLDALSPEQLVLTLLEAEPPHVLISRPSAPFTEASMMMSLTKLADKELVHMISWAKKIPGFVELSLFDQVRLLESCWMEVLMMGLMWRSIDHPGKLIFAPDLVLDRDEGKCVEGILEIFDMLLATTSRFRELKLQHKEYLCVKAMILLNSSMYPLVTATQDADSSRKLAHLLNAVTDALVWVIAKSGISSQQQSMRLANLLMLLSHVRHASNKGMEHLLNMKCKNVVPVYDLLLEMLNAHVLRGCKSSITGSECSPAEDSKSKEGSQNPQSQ
Summary of the method: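 Transient TRANS reporter system in HepG2: after 24 h of chemical, RNA is reverse-transcribed, reporter cDNA amplified, FAM-labelled and sized by capillary electrophoresis. Induction of the human ERb-Gal4 reporter is measured relative to DMSO.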

[3] = biological target: zebrafish Estrogen Receptor (ER1), esr1 (gene 259252) (UniProt P57717); assay: ATG_zfER1_XSP2: Attagene TRANS-FACTORIAL Multi-Species (XSP2) HepG2 Assay for zebrafish Estrogen Receptor (ER1) (AID 2283816)
Chain of zebrafish Estrogen Receptor (ER1), esr1 (gene 259252) (P57717 whole entry, looked up, the tested form may be a part): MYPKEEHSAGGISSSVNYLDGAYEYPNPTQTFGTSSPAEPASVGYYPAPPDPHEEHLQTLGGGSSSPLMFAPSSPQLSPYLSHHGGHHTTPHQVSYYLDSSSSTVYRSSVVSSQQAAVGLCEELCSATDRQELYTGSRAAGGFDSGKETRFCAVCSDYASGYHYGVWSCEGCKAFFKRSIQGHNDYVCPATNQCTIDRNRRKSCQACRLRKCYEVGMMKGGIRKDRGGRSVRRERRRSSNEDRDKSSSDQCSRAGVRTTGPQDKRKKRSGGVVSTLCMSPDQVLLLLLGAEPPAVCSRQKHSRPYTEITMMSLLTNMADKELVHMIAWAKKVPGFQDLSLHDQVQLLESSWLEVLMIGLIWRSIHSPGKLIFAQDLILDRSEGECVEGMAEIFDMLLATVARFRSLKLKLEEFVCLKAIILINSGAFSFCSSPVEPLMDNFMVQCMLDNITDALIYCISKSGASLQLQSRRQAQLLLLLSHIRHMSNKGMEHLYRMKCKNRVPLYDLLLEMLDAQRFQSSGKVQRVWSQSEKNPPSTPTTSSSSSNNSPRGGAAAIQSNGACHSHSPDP
Summary of the method: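 After 24 h compound exposure, RNA from transfected HepG2 cells was reverse-transcribed and reporter transcripts resolved by capillary electrophoresis. The TRANS format reads exogenous zebrafish ER1-Gal4 chimera activity on GAL4-UAS elements; gain of signal against DMSO.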

[4] = biological target: chicken Estrogen Receptor (ERa), ESR1 (gene 396099) (UniProt P06212); assay: ATG_chERa_XSP2: Attagene TRANS-FACTORIAL Multi-Species (XSP2) HepG2 Assay for chicken Estrogen Receptor (ERa) (AID 2283817);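 further: actives raise reporter signal above DMSO so AC50 reflects ER activation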
Chain of chicken Estrogen Receptor (ERa), ESR1 (gene 396099) (P06212 whole entry, looked up, the tested form may be a part): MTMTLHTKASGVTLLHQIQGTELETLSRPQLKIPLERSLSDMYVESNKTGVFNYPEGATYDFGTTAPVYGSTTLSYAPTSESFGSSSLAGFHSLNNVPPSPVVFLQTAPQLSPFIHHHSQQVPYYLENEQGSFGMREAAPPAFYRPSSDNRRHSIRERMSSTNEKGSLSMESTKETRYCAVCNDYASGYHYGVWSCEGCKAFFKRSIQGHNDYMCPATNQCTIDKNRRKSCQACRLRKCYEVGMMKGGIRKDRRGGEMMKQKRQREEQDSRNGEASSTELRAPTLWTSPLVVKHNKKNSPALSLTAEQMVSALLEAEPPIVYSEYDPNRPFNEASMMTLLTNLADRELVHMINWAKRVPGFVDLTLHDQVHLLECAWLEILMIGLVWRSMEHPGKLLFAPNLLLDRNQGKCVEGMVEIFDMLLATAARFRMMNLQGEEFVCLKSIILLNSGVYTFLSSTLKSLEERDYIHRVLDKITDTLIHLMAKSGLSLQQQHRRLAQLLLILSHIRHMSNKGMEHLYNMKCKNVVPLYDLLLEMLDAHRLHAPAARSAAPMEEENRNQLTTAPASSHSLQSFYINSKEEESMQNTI
Summary of the method: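 Reporter mRNA induction read by RT-PCR, fluorescent labelling and capillary electrophoresis after 24 h exposure; positive-direction fit against DMSO baseline. HepG2 cells transfected with multiplexed GAL4-UAS units including chicken ERa chimera; medium contained 3 nM 6-alpha-fluorotestosterone plus 1.5 nM norgestrel.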

[5] = system: frog Estrogen Receptor (ER), gene 398734; assay: ATG_frER1_XSP2: Attagene TRANS-FACTORIAL Multi-Species (XSP2) HepG2 Assay for frog Estrogen Receptor (ER) (AID 2283821);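 further: hits raise reporter mRNA above DMSO baseline so potency means agonist or activator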
Summary of the method: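 HepG2 cells transiently transfected with multiplexed GAL4-UAS reporter units expressing chimeric NR-Gal4 proteins (TRANS format) were dosed for 24 h. Reporter mRNA was quantified by RT-PCR, FAM primer extension, HpaI digestion and capillary electrophoresis; gain of signal relative to DMSO.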

[6] = system: zebrafish Estrogen Receptor (ER2b), gene 317733; assay: ATG_zfER2b_XSP2: Attagene TRANS-FACTORIAL Multi-Species (XSP2) HepG2 Assay for zebrafish Estrogen Receptor (ER2b) (AID 2283823);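 further: fitted upward as reporter gain over DMSO so potency reflects activation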
Summary of the method: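 Transcriptional induction measured as reporter mRNA (RT-PCR, fluorescent capillary electrophoresis) in transiently transfected HepG2 cells after 24 h dosing; DMSO served as negative control and baseline.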

[7] = biological target: Estrogen receptor (Homo sapiens) (UniProt P03372); assay: ATG_hERa_XSP2: Attagene TRANS-FACTORIAL Multi-Species (XSP2) HepG2 Assay for human Estrogen Receptor (ERa) (AID 2283827)
Chain of Estrogen receptor (Homo sapiens) (P03372 whole entry, looked up, the tested form may be a part): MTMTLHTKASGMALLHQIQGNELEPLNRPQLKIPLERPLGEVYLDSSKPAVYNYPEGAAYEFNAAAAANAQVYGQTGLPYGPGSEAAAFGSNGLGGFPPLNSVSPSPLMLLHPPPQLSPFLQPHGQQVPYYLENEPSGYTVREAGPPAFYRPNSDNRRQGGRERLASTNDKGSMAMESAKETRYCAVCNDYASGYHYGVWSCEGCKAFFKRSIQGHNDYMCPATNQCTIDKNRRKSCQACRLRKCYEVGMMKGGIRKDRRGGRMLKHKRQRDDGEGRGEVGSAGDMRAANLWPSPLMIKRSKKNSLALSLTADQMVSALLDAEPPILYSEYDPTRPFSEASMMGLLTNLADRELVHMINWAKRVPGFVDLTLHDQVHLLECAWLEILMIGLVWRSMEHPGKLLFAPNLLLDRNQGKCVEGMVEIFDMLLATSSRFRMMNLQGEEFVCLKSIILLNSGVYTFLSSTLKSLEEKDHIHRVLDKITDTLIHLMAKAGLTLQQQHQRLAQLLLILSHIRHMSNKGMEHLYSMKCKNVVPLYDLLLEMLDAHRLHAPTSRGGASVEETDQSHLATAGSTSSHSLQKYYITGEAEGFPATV
Summary of the method: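 Trans-activation of exogenous human ERa-Gal4 chimera read in HepG2 as reporter transcript after 24 h exposure; medium included 3 nM 6-alpha-fluorotestosterone and 1.5 nM norgestrel. Quantified by RT-PCR with capillary electrophoresis, positive-direction fitting against DMSO.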

[8] = system: frog Estrogen Receptor (ER2), gene 100174814; assay: ATG_frER2_XSP2: Attagene TRANS-FACTORIAL Multi-Species (XSP2) HepG2 Assay for frog Estrogen Receptor (ER2) (AID 2283828)
Summary of the method: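 Read-out: reporter transcript levels by RT-PCR with 6-FAM primer extension, HpaI digestion and capillary electrophoresis, scored as induction over DMSO control. Transfected HepG2 carrying Xenopus ER2–GAL4 chimera; compounds incubated 24 h.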

[9] = biological target: mouse Peroxisome Proliferator-activated Receptor gamma (PPARg), Pparg (gene 19016) (UniProt P37238); assay: ATG_mPPARg_XSP2: Attagene TRANS-FACTORIAL Multi-Species (XSP2) HepG2 Assay for mouse Peroxisome Proliferator-activated Receptor gamma (PPARg) (AID 2283830);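 further: hits are gains in reporter mRNA above DMSO so AC50 marks activation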
Chain of mouse Peroxisome Proliferator-activated Receptor gamma (PPARg), Pparg (gene 19016) (P37238 whole entry, looked up, the tested form may be a part): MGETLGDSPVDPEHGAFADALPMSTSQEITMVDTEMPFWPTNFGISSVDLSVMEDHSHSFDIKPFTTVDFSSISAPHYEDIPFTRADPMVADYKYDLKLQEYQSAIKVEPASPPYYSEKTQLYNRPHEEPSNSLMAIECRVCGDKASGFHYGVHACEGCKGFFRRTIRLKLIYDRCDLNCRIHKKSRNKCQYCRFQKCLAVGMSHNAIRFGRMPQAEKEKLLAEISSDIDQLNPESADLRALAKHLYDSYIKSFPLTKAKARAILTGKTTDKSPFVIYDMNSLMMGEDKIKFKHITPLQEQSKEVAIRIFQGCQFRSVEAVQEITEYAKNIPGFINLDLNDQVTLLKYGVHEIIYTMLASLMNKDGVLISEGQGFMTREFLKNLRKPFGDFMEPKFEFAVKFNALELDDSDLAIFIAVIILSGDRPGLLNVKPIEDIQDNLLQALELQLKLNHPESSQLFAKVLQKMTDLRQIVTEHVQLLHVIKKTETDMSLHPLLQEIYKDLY
Summary of the method: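 Multiplexed TRANS reporter readout: after 24 h chemical exposure of transfected HepG2 cells (with 3 nM 6-alpha-fluorotestosterone, 1.5 nM norgestrel present), RNA reverse-transcribed, amplified, 6-FAM-labelled and resolved by capillary electrophoresis; mouse PPARg-Gal4 induction scored against DMSO.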

[10] = biological target: Nuclear receptor subfamily 1 group I member 2 (Mus musculus) (UniProt O54915); assay: ATG_mPXR_XSP2: Attagene TRANS-FACTORIAL Multi-Species (XSP1) HepG2 Assay for mouse Pregnane X Receptor (PXR) (AID 2283831)
Chain of Nuclear receptor subfamily 1 group I member 2 (Mus musculus) (O54915 whole entry, looked up): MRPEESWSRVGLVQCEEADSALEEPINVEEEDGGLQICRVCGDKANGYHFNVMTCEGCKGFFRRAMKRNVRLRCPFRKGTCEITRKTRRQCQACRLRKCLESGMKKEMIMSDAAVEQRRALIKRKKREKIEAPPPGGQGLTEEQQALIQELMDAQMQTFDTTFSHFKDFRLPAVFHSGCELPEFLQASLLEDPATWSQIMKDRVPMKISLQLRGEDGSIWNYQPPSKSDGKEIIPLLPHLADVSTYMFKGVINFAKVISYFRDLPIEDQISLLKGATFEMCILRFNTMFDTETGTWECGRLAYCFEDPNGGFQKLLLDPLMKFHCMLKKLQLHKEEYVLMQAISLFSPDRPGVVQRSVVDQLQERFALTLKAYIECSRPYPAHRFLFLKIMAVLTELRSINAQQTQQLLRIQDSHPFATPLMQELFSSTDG
Summary of the method: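 Fluorescence signals from capillary electrophoresis of RT-PCR-amplified reporter mRNA give the readout, gain-of-signal versus DMSO. Transfected HepG2 cells, 24 h dosing, medium contained 3 nM 6-alpha-fluorotestosterone and 1.5 nM norgestrel.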

[11] = biological target: zebrafish Thyroid Hormone Receptor alpha (TRa), thraa (gene 30670) (UniProt Q98867); assay: ATG_zfTRa_XSP2: Attagene TRANS-FACTORIAL Multi-Species (XSP1) HepG2 Assay for zebrafish Thyroid Hormone Receptor alpha (TRa) (AID 2283832);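 further: actives raise zebrafish TRa-Gal4 reporter transcript above DMSO baseline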
Chain of zebrafish Thyroid Hormone Receptor alpha (TRa), thraa (gene 30670) (Q98867 whole entry, looked up, the tested form may be a part): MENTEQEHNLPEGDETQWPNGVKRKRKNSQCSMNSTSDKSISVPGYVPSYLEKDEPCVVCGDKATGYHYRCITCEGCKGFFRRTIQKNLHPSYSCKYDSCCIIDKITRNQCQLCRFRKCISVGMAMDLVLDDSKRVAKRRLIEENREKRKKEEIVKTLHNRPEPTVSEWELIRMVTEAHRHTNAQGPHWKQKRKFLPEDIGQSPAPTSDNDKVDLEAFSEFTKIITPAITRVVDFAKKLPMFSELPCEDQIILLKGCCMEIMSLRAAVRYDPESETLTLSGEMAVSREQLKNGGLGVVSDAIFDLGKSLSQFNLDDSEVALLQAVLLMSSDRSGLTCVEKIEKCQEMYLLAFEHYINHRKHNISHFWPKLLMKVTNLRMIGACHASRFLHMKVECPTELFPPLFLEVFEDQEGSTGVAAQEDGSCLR
Summary of the method: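 HepG2, transient MRTU transfection, exogenous NR-Gal4 chimeras; 24 h dosing; mRNA readout via RT-PCR/CE fluorescence; positive direction vs DMSO.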

[12] = system: zebrafish Peroxisome Proliferator-activated Receptor gamma (PPARg), gene 557037; assay: ATG_zfPPARg_XSP2: Attagene TRANS-FACTORIAL Multi-Species (XSP2) HepG2 Assay for zebrafish Peroxisome Proliferator-activated Receptor gamma (PPARg) (AID 2283833);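 further: reporter mRNA from a zebrafish PPARg GAL4 chimera measured by RT-PCR and capillary electrophoresis; actives increase reporter signal over DMSO so AC50 reflects activation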
Summary of the method: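 HepG2, transient MRTU transfection, 24 h compound; zfPPARg-GAL4 reporter mRNA by RT-PCR + capillary electrophoresis; gain-of-signal vs DMSO.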

[13] = system: turtle Thyroid Hormone Receptor, alpha (TRa), gene 101949057; assay: ATG_trTRa_XSP2: Attagene TRANS-FACTORIAL Multi-Species (XSP1) HepG2 Assay for turtle Thyroid Hormone Receptor, alpha (TRa) (AID 2283834);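 further: hits raise reporter mRNA over the DMSO baseline so AC50 marks activators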
Summary of the method: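 Multiplexed TRANS reporter assay; HepG2 carrying NR-Gal4 constructs treated 24 h. mRNA of the GAL4-UAS reporter quantified via labelled RT-PCR fragments on a genetic analyzer, vs DMSO negative control.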

[14] = ATG_M_61_XSP2: Attagene TRANS-FACTORIAL Multi-Species (XSP2) HepG2 Assay for M61 Transcription Factor (Internal Marker) (AID 2283835; active means hit-call score of the fitted dose curve at least 0.9, where 1 is the maximum; inactive means score below 0.9;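 further: active means a rise in signal above the DMSO baseline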)
Summary of the method: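 Internal background marker, read as RT-PCR/capillary-electrophoresis reporter mRNA 24 h post-dose in transiently transfected HepG2 cells. Androgen receptor stimulated with 3 nM 6-alpha-fluorotestosterone plus 1.5 nM norgestrel; gain of signal versus DMSO analysed.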

[15] = biological target: GAL4 Transcription Factor (Internal Marker), GAL4 (gene 855828) (UniProt P04386); assay: ATG_GAL4_XSP2: Attagene TRANS-FACTORIAL Multi-Species (XSP2) HepG2 Assay for GAL4 Transcription Factor (Internal Marker) (AID 2283814);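 further: GAL4 reporter mRNA background control in MRTU transfected cells not a receptor target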
Chain of GAL4 Transcription Factor (Internal Marker), GAL4 (gene 855828) (P04386 whole entry, looked up, the tested form may be a part): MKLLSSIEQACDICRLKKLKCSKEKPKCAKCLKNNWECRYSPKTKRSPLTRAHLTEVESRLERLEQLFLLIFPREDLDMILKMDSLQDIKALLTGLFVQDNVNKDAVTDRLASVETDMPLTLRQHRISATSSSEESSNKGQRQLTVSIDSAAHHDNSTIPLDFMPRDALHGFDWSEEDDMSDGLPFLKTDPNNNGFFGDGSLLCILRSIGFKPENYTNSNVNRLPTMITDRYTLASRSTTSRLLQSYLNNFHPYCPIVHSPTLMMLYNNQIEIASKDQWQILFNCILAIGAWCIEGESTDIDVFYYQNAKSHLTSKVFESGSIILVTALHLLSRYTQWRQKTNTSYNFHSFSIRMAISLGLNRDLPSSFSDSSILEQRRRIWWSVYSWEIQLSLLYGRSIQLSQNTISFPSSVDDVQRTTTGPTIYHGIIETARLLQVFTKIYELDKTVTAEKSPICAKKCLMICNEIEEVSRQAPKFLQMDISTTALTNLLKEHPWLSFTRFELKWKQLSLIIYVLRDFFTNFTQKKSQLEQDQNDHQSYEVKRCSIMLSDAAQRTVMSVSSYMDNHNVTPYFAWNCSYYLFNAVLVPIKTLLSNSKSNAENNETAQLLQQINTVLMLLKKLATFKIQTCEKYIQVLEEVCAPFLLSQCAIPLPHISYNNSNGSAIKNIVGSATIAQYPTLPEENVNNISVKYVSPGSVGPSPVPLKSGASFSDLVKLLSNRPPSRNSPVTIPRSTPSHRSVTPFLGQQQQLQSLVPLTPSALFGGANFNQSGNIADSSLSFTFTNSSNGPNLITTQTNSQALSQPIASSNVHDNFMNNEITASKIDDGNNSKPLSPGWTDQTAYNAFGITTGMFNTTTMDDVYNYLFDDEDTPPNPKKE
Summary of the method: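 Background-control readout: gain-of-signal fitted against DMSO. After 24 h exposure of transfected HepG2 (MRTU, GAL4-UAS reporters; 3 nM 6-alpha-fluorotestosterone, 1.5 nM norgestrel present), transcripts quantified by RT-PCR and capillary electrophoresis fluorescence.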

[16] = ATG_M_19_XSP2: Attagene TRANS-FACTORIAL Multi-Species (XSP2) HepG2 Assay for M32 Transcription Factor (Internal Marker) (AID 2283822)
Summary of the method: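 Internal background marker in a multi-species nuclear receptor TRANS panel: transfected HepG2 cells exposed 24 h, with 3 nM 6-alpha-fluorotestosterone and 1.5 nM norgestrel present. Readout is RT-PCR of reporter transcripts resolved by capillary electrophoresis, gain-of-signal versus DMSO.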

[17] = ATG_M_32_XSP2: Attagene TRANS-FACTORIAL Multi-Species (XSP2) HepG2 Assay for M19 Transcription Factor (Internal Marker) (AID 2283826)
Summary of the method: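 An internal background marker among multiplexed transfected reporters in HepG2 liver cells was measured 24 h after dosing. Androgen receptor stimulation came from 3 nM 6-alpha-fluorotestosterone and 1.5 nM norgestrel.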

[18] = system: zebrafish Androgen Receptor (AR), gene 100005148; assay: ATG_zfAR_XSP2: Attagene TRANS-FACTORIAL Multi-Species (XSP2) HepG2 Assay for zebrafish Androgen Receptor (AR) (AID 2283825);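 further: hits raise reporter mRNA above DMSO so AC50 reflects agonist-type gain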
Summary of the method: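 After 24 h compound exposure in medium with 3 nM 6-alpha-fluorotestosterone plus 1.5 nM norgestrel, HepG2 cells carrying zebrafish AR–GAL4 reporter constructs were assessed for reporter mRNA gain by RT-PCR and capillary electrophoresis.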

[19] = system: turtle Androgen Receptor (AR), gene 101947425; assay: ATG_trAR_XSP2: Attagene TRANS-FACTORIAL Multi-Species (XSP2) HepG2 Assay for turtle Androgen Receptor (AR) (AID 2283815)
Summary of the method: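 Reporter transcripts were quantified via RT-PCR and capillary electrophoresis and fitted upward against DMSO. Transiently transfected human HepG2 cells carrying NR-Gal4 chimeras were exposed 24 h, with 3 nM 6-alpha-fluorotestosterone plus 1.5 nM norgestrel added.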

[20] = system: chicken Androgen Receptor (AR), gene 422165; assay: ATG_chAR_XSP2: Attagene TRANS-FACTORIAL Multi-Species (XSP2) HepG2 Assay for chicken Androgen Receptor (AR) (AID 2283819);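 further: hits raise reporter mRNA above DMSO so potency is for activation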
Summary of the method: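 Readout is reporter mRNA induction via RT-PCR/capillary electrophoresis after 24 h chemical exposure, positive direction relative to DMSO. Transiently transfected HepG2 express chimeric chicken AR–GAL4; AR stimulated by 3 nM 6-alpha-fluorotestosterone and 1.5 nM norgestrel.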

Measured: AC50

COP(=S)(OC)Oc1ccc([N+](=O)[O-])c(C)c1
active: [1] 31.9 µM | [2] 47.5 µM | [4] 38.3 µM | [5] 50.4 µM | [6] 54.5 µM | [7] 32.5 µM | [8] 85.1 µM | [9] 31.3 µM | [10] 4.6 µM
inactive: [3] | [11] | [12] | [13] | [14]

CC1(C)CCC(=Cc2ccc(Cl)cc2)C1(O)Cn1cncn1 (stereo unspecified)
active: [4] 27.6 µM | [6] 115 µM | [7] 13.4 µM | [8] 63 µM | [10] 6.24 µM
not listed: [14] | [18] | [19] | [20]
inactive: all other assays above

CC(C)NC(=O)N1CC(=O)N(c2cc(Cl)cc(Cl)c2)C1=O
active: [7] 6.97 µM | [9] 40.6 µM | [10] 6.7 µM
not listed: [2] | [19] | [20]
inactive: all other assays above

Cc1c(COC(=O)[C@@H]2[C@H](/C=C(\Cl)C(F)(F)F)C2(C)C)cccc1-c1ccccc1
active: [1] 38.7 µM | [4] 30.5 µM | [5] 49.3 µM | [6] 100 µM | [7] 26.1 µM | [8] 100 µM | [10] 2 µM
not listed: [12] | [14] | [17] | [19] | [20]
inactive: all other assays above

CCN(CC)C(=O)C(C)Oc1cccc2ccccc12 (stereo unspecified)
active: [1] 10.5 µM | [4] 7.35 µM | [6] 65.7 µM | [7] 7.99 µM | [8] 25.5 µM | [9] 42.6 µM | [10] 6.17 µM
not listed: [15] | [16] | [18] | [19] | [20]
inactive: all other assays above

CC1(C)C(C=C(Cl)Cl)C1C(=O)OC(C#N)c1cccc(Oc2ccccc2)c1 (stereo unspecified)
active: [1] 18 µM | [4] 22.8 µM | [5] 21.1 µM | [6] 100 µM | [7] 17.5 µM | [8] 63.6 µM | [9] 27.8 µM | [10] 2.65 µM | [12] 12.6 µM
inactive: [2] | [19] | [17] | [11] | [13] | [14]

N#Cc1c[nH]cc1-c1cccc2c1OC(F)(F)O2
active: [1] 2.37 µM and 1.02 µM | [3] 25.9 µM | [4] 1.68 µM and 2.04 µM | [5] 4.14 µM | [6] 23.2 µM and 17.5 µM | [7] 1.51 µM | [8] 1.22 µM and 859 nM | [9] 27.2 µM | [10] 6.52 µM and 6.26 µM | [11] 27 µM
inactive: [5] | [11] | [12] | [13] | [14]

CSC(=O)c1c(C(F)F)nc(C(F)(F)F)c(C(=O)SC)c1CC(C)C
inactive: [1] | [15] | [3] | [4] | [20] | [5] | [16] | [17]
active: [6] 15.7 µM | [7] 3.05 µM | [8] 5.69 µM | [9] 5.52 µM | [10] 0.442 µM

COP(=S)(OC)SCn1nnc2ccccc2c1=O
active: [1] 16.4 µM | [4] 21.7 µM | [5] 29.1 µM and 5.67 µM | [6] 132 µM | [7] 24.7 µM | [9] 51.6 µM and 32.6 µM
inactive: [1] | [2] | [15] | [3] | [4] | [6] | [7] | [8] | [10] | [12] | [13] | [14]

C=C(C)CN(CC)c1c([N+](=O)[O-])cc(C(F)(F)F)cc1[N+](=O)[O-]
inactive: [2] | [3] | [11] | [12] | [14]
active: [1] 4.03 µM and 12.5 µM | [4] 11 µM and 28.2 µM | [5] 6.84 µM and 32.4 µM | [6] 33.3 µM and 38 µM | [7] 7.36 µM and 44.2 µM | [8] 10.5 µM and 7.61 µM | [9] 43.7 µM and 52.8 µM | [10] 3.92 µM and 2.8 µM

From PubChem BioAssay (EPA / NIEHS)
